Measurements as given in the supplement of paper PMC6555819.

Key:
Experiment in all cases: PBM binding z-score (relative to random genomic background probes); higher = stronger binding; sequences stand for … in GC…GCGATTGACAGCGTAGAATGAAGG
[1] = test system: FXR:RXRa (NR concentration 270 nM, RXRa partner concentration 90 nM)
In short: (§1)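 Binding buffer was PBS pH 7.4 with 2% milk, 0.02% Triton X-100, 1 mM DTT, 0.2 mg/mL BSA and 0.4 mg/ml salmon testes DNA. In it, ligand-free nuclear receptor dimers were incubated 1 h on custom Agilent 4×180K protein-binding microarrays carrying double-stranded probes. Antibodies against each partner (one per run) detected binding, and z-scores were calculated against random background probes after regression normalization of scanned fluorescence.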

[2] = test system: LXRa:RXRa (NR concentration 270 nM, RXRa partner concentration 90 nM)
In short: as §1

[3] = test system: LXRa homodimer (NR concentration 270 nM)
In short: as §1

[4] = test system: LXRb:RXRa (NR concentration 270 nM, RXRa partner concentration 90 nM)
In short: as §1

[5] = test system: LXRb homodimer (NR concentration 270 nM)
In short: as §1

[6] = test system: PPARa:RXRa (NR concentration 270 nM, RXRa partner concentration 90 nM)
In short: as §1

[7] = test system: PPARg:RXRa (NR concentration 180 nM, RXRa partner concentration 90 nM)
In short: as §1

[8] = test system: PPARg:RXRa 270nM:90nM, anti-RXR (NR concentration 270 nM, RXRa partner concentration 90 nM)
In short: as §1

[9] = test system: PPARg:RXRa 30nM:10nM, anti-RXR (NR concentration 30 nM, RXRa partner concentration 10 nM)
In short: as §1

[10] = test system: PPARg:RXRa 90nM:30nM, anti-RXR (NR concentration 90 nM, RXRa partner concentration 30 nM)
In short: as §1

[11] = test system: PPARg:RXRa DBDmut IVT, anti-RXR (DBD mutation: RXRa K156A/R161A, NR concentration 270 nM, RXRa partner concentration 90 nM)
In short: as §1

[12] = test system: PPARg:RXRa IVT, anti-PPARg (NR concentration 270 nM, RXRa partner concentration 90 nM)
In short: as §1

[13] = test system: PPARg DBDmut:RXRa IVT, anti-PPARg (DBD mutation: PPARg1 K132A/R137A, NR concentration 270 nM, RXRa partner concentration 90 nM)
In short: as §1

[14] = test system: PPARg DBDmut IVT, anti-PPARg (DBD mutation: PPARg1 K132A/R137A, NR concentration 270 nM)
In short: as §1

[15] = test system: PPARg homodimer (NR concentration 180 nM)
In short: as §1

[16] = test system: PXR:RXRa (NR concentration 270 nM, RXRa partner concentration 90 nM)
In short: as §1

[17] = test system: PXR homodimer (NR concentration 270 nM)
In short: as §1

[18] = test system: RARa:RXR (NR concentration 270 nM, RXRa partner concentration 90 nM)
In short: as §1

[19] = test system: RARa homodimer (NR concentration 270 nM)
In short: as §1

[20] = test system: RARb:RXRa (NR concentration 270 nM, RXRa partner concentration 90 nM)
In short: as §1

Row | Sequence | PBM binding z-score [1] | PBM binding z-score [2] | PBM binding z-score [3] | PBM binding z-score [4] | PBM binding z-score [5] | PBM binding z-score [6] | PBM binding z-score [7] | PBM binding z-score [8] | PBM binding z-score [9] | PBM binding z-score [10] | PBM binding z-score [11] | PBM binding z-score [12] | PBM binding z-score [13] | PBM binding z-score [14] | PBM binding z-score [15] | PBM binding z-score [16] | PBM binding z-score [17] | PBM binding z-score [18] | PBM binding z-score [19] | PBM binding z-score [20]
1 | CAAACTAGGTCAAGAGGTCATAGTCCGCTTCCCG | 6.79 | 6.06 | 5.4 | 4.74 | 1.48 | 6.55 | 9.82 | 8 | 6.96 | 8.16 | 8.3 | 8.47 | 3.3 | 2.09 | 5.93 | 5.98 | 2.28 | 7.42 | 2.36 | 5.19
2 | CCTACTGGGCCATCAGGTCAATGATATCAACGTT | 1.53 | 0.905 | 0.486 | 1.15 | -0.402 | 2.54 | 2.79 | 3.37 | 0.642 | 2.76 | 4.61 | 5.43 | 0.416 | 0.266 | 1.14 | 1.16 | 0.0872 | 1.6 | -0.0644 | 2.19
3 | CCTTACGGGTCAAGGTGATAGCACGGGTGGTACG | 5.64 | 3.5 | -0.313 | 2.67 | -0.389 | 4.8 | 4.43 | 4.52 | 1.62 | 3.34 | 1.85 | 3.49 | -0.115 | -0.375 | 1.63 | 2.89 | -0.103 | 3.84 | 0.455 | 4.11
4 | CCTGCTAGGGCATGGTCAGCTAATCTACAGTATG | -0.287 | -0.381 | -0.466 | -0.695 | -1.06 | -0.338 | 0.0735 | -0.381 | -0.463 | -0.375 | 1.27 | 0.942 | -0.789 | -1.21 | -0.604 | -0.584 | -0.686 | -0.414 | -0.802 | 1.43
5 | CTCGAAAGGTCGTGCTCAGGAGAGTATACCAAAC | 4.89 | 3.56 | 0.247 | 3.12 | 0.29 | 4.7 | 2.62 | 3.59 | 1.02 | 2.48 | 0.885 | 1.49 | 0.0921 | 0.34 | 0.909 | 2.6 | 0.45 | 3.47 | 0.362 | 3.87
6 | ATCTCTAGGTAACCGAGTTCAGTGAATGCCGAAC | 0.422 | 0.883 | 1.08 | 0.706 | 0.377 | 1.44 | 0.672 | 1.1 | -0.103 | 0.724 | 3.51 | 2.9 | 0.719 | 0.977 | 0.0322 | 2.93 | 2.94 | 1.04 | 0.216 | 0.826
7 | TTACCAAGGTGAAGGTCATTGATCCCTCTGTAGA | 4.39 | 4.39 | 2.26 | 3.7 | -0.235 | 4.36 | 5.26 | 5.49 | 3.52 | 5.38 | 2.03 | 4.57 | 1.28 | -0.00818 | 2.06 | 3.74 | 0.712 | 3.95 | 0.469 | 3.88
8 | TCATATAGGTAAATGCTAGGTCAAAGTCCGATCT | 1.83 | 3.8 | 5.26 | 2.45 | 0.769 | 2.57 | 1.76 | 2.81 | 3.96 | 3.47 | 4.1 | 3.27 | 0.472 | 1.99 | 1.7 | 1.98 | 1.11 | 2.7 | 1.22 | 1.88
9 | CATTACGGGTCAAGGTTATAGCACGGGTGGTACG | 5.89 | 5.21 | 1.53 | 3.61 | 1.18 | 5.27 | 5.67 | 5.45 | 2.22 | 4.39 | 3.5 | 4.53 | 0.969 | 1.08 | 2.26 | 3.72 | 0.701 | 4.69 | 1.58 | 4.43
10 | GCTTACGGGTCAAAGGTTATAGCCTGAATAGAAT | 7.79 | 5.8 | 0.763 | 5.69 | 0.503 | 6.88 | 11.5 | 9.6 | 10.2 | 11.3 | 4.87 | 6.32 | 0.778 | 1.43 | 7.84 | 6.26 | 0.103 | 8.66 | -0.0748 | 4.65
11 | TCTTTTAGATCAATAGAGGTTAAGAAAGTGCGCT | 1.13 | 4.04 | 0.769 | 2.06 | 0.963 | 2.16 | 0.209 | 2.08 | 3.57 | 2.92 | 1.67 | 1.53 | 1.94 | 1.81 | 0.69 | 3.35 | 0.207 | 2.08 | -0.186 | 1.23
12 | CGAACGAGGGCCTGAGTTGATAGCAAATGCCGAT | -0.571 | -0.754 | -0.624 | -0.612 | -0.92 | -0.663 | 0.336 | -0.582 | -0.305 | -0.468 | -0.653 | -0.278 | -0.385 | -0.392 | -1.19 | -0.457 | -0.641 | -0.337 | -0.966 | -0.393
13 | GATACAGGTTCAAGGCCAGAGTACGCGTATTGAT | 1.85 | 1.7 | 0.305 | 1.41 | -0.271 | 2.72 | 1.43 | 1.64 | 0.208 | 1.19 | -0.252 | 0.582 | -0.175 | -0.432 | 1.38 | 1.9 | 0.971 | 1.61 | 0.647 | 1.79
14 | CCGACTGGGGCAAAGGTTACCTTACTCAGTACGA | 1.37 | 1.71 | -0.345 | 1.98 | -1.42 | 5.37 | 10.6 | 9.12 | 7.96 | 9.81 | 5 | 5.64 | 0.278 | -0.11 | 1.61 | 2.22 | -0.485 | 3.41 | -0.487 | 2.19
15 | TCTATTAGTTGATTAGGGCACCCGAAACAGCGGA | 0.613 | 0.698 | 0.336 | 0.367 | 0.572 | 0.646 | 0.343 | 1.83 | 3.73 | 2.91 | 2.25 | 1.68 | 0.695 | 1.2 | 1.1 | 0.419 | 0.671 | 0.573 | 1.64 | 0.873
